15 molecules from PubChem BioAssay (EPA / NIEHS) can be followed below.

Structures are written as SMILES. “And” between values parts separate entries of the source, which are not always exact repeats. Equal entries are not always repeated. The source made the active and inactive calls. The calls were made as follows: active = hit-call score of the fitted dose curve at least 0.9, where 1 is the maximum; inactive = score below 0.9.

Read-out in this experiment: Collagen I, COL1A1 (gene 1277)
Kind of experiment: BSK_MyoF_CollagenI: BioMAP Diversity Plus: MyoF Assay for Collagen I Biomarker Activity (AID 2284238). The following applies: primary human lung fibroblasts. The protocol:
BSK_MyoF is a cell-based, multiplexed-readout assay that uses lung fibroblasts, […], with measurements taken at 24 hours after chemical dosing in a microplate: 96-well plate.BSK_MyoF_CollagenI is an assay component measured in the BSK_MyoF assay. It measures Collagen I antibody related to regulation of gene expression using ELISA technology.Data from the assay component BSK_MyoF_CollagenI was analyzed at the endpoint, BSK_MyoF_CollagenI, in the positive analysis fitting direction relative to DMSO as the negative control and baseline of activity. Using a type of binding reporter, gain or loss-of-signal activity can be used to understand protein changes. To generalize the intended target to other relatable targets, this assay endpoint is annotated to the 'cell adhesion molecules' intended target family, where the subfamily is 'collagen'.
The levels of cell surface (or secreted, indicated by the prefix "s") biomarker endpoints were measured by ELISA. Overt cytotoxicity to cells in confluent adherent cultures (all systems other than the BT system) was assessed by measuring total protein levels using sulforhodamine B (SRB) staining in parallel cultures at the time of biomarker measurements, indicated as SRB endpoints. For proliferation assays for adherent cell types, individual cell types are cultured at sub-confluence and relative cell numbers quantified by SRB staining at time points optimized for each system (48 h: 3C and CASM3C systems; 72 h: BT and HDF3CGF systems; 96 h: SAg system). SRB was performed by staining cells with 0.1% SRB after fixation with 10% TCA and reading wells at 560 nm.Viability and proliferation of PBMC (T cells) was quantified by Alamar Blue reduction for the SAg and BT systems. For PBMC viability (referred to as PBMC Cytotoxicity within the assay endpoint names), cells were plated (75,000/well in a 96-well plate) and then chemical samples added for 1 h before addition of activators, SEB and TSST-1 (20 ng/mL final concentration each). Cells were incubated for 90 h. Then, Alamar Blue (20 uL/well) (Invitrogen, Cat DAL1100) was added for 6 h, and the plates were read with a fluorescence microplate reader at 546/580 nm (excitation/emission). For PBMC proliferation, cells were plated and activated as above but incubated for only 16 h prior to addition of Alamar Blue. Plates were read after 6 h.
For the molecule `CN(C)c1ccc(C(c2ccccc2)c2ccc(N(C)C)cc2)cc1`, the outcome was inactive. For `CCCCCCC(O)CCCCCCCCCCC(=O)OC` (stereo not given), the result was inactive.

Usually AC50 stands for the midpoint of the concentration-response curve, whichever way the signal moves. In the case of `OC(C(F)(F)F)(C(F)(F)F)C(O)(C(F)(F)F)C(F)(F)F`, the AC50 is 46.2 µM (active) and 45.7 µM (active). Regarding `Oc1cccc2ccccc12`, the outcome was inactive. The same measure, in the same setting: then `CN(C)CCC(c1ccc(Cl)cc1)c1ccccn1` (stereo not given), with “inactive”. With `Cc1cccnc1`, the result was inactive. Still for that read-out and setting: then `Cc1cc(-n2nc3ccc(Cl)cc3n2)c(O)c(C(C)(C)C)c1`, with “inactive”; and `Sc1nc2ccccc2s1`, with “inactive”; and `CC(C)CC(=O)CC(C)CC(C)C` (stereo not given), with “inactive”. For `COC(=O)/C=C\C(=O)OC`, the result was inactive. Consider `CCCCCCCCCCCCCCCCCC[N+](C)(C)C`, for which the AC50 was 1.35 µM (active). In the case of `CC[N+](CC)(CC(=O)Nc1c(C)cccc1C)Cc1ccccc1`, the result was inactive.

Take `CCCCCCCCCC/C=C/C1CC(=O)OC1=O` (stereo not given): the outcome was inactive. `O=C(C(=O)c1ccccc1)c1ccccc1`: the result was inactive. For the molecule `CCCCCCCCCCC1CO1` (stereo not given), the AC50 was 31.8 µM (active).
